Source: PubChem
BoNT F protease: blocks Botulinum neurotoxin F light chain protease; inhibition, % at 10 µM; AID 588497; Multiplex microsphere protease cleavage assay, flow cytometry; 0.22% of 360,000 active; in the data active = inhibition above about 35%, passing the limit was not always enough; inconclusive = no clear call, values can overlap the other calls
MazF activator: activators of E. coli MazEF toxin-antitoxin RNase; P0AE70; FAM/BHQ RNA-DNA oligo cleavage fluorescence, 5 h; activation, % at 20 µM; 0.32% of 350,000 active; in the data active = activation above about 50%
Target sequence (P0AE70 whole entry, looked up): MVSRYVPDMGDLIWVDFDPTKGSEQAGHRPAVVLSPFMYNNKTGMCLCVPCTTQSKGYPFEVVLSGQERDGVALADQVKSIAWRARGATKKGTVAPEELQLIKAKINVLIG
Autofluor counter: flagged as autofluorescent in microsphere protease counterscreen. fluorescence intensity (no concentration beside the values). 3.1% of 360,000 active. AID 624483. compound autofluorescence counterscreen, microsphere flow cytometry; hits give high values; in the data active = fluorescence intensity above about 16000; inconclusive = no clear call, values can overlap the other calls
Anthrax LF prot: blocks Bacillus anthracis lethal factor protease. AID 588501. P15917. 0.12% of 360,000 active. inhibition, % at 10 µM. multiplex microsphere protease cleavage assay, LF
VHR inh abs: DUSP3 (human) phosphatase inhibition; P51452; recombinant VHR phosphatase, pNPP absorbance; inhibition, % at 13.3 µM; 0.52% of 290,000 active; AID 1654; in the data active = inhibition above about 50%
Target sequence (P51452 whole entry, looked up): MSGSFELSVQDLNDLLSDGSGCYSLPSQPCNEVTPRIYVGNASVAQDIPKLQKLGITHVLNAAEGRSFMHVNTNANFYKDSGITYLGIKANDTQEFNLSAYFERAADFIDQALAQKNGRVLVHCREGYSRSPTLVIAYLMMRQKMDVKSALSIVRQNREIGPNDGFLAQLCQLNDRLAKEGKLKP
BoNT-A LC inh2: BoNT A light chain protease inhibition | multiplex microsphere protease substrate cleavage, flow cytometry | inhibition, % at 10 µM | 0.17% of 360,000 active | AID 588499
Hits are given with their value; - = inactive; ? = inconclusive; . = no result shown. Most compounds without a hit are left out; they make up all but 4.1% or so of the library. Rule as the data show it, unless noted: active = inhibition above about 30%; inconclusive = no clear call, values can overlap the other calls; inactive = below that.

SMILES	BoNT F protease	MazF activator	Autofluor counter	Anthrax LF prot	VHR inh abs	BoNT-A LC inh2
CC(=O)C1=CCC(c2ccc(Cl)cc2)N(S(=O)(=O)c2ccc(C)cc2)C1 (stereo not drawn)	-	.	-	-	.	-
O=C(CN1C(=O)COc2ccc(Cl)cc21)NCC1CCCO1 (stereo not drawn)	-	-	-	-	54	-
COCC1CCCCN1C(=O)c1ccc(OC2CCN(CCc3ccccc3)CC2)cc1 (stereo not drawn)	-	-	-	-	-	-
CN(CC(=O)Nc1ccc(Cl)c(C(F)(F)F)c1)C(=O)c1cnccn1	-	-	-	-	.	-
O=C(CCCc1nc2ccccc2s1)Nc1ccccc1	-	-	-	-	-	-
COC(=O)c1c(NC(=O)c2ccc(Br)s2)sc2c1CCC2	-	-	21623	-	-	-
COc1ccccc1NC(=O)CNS(=O)(=O)c1ccccc1	-	-	21927	-	-	?
CCOC(=O)C1=C(N)OC2=C(C(=O)CC(C)(C)C2)C1c1cccnc1 (stereo not drawn)	-	-	22141	-	-	-
CC(NC(=O)c1ccccc1F)c1nnc(SCC(=O)NC2CCCC2)n1C (stereo not drawn)	-	-	-	-	-	-
COC(=O)CN(n1cnnc1)S(=O)(=O)c1ccccc1	-	-	22038	-	-	-
NS(=O)(=O)c1ccc(-c2ccc(C=NC3CCS(=O)(=O)C3)o2)cc1 (stereo not drawn)	-	-	-	-	-	-
O=S(=O)(Nc1nc2ccccc2nc1Cl)c1ccc(Cl)cc1	-	-	-	-	-	-
C/C(=N/NS(=O)(=O)c1ccc(C)cc1C)c1c[nH]c2ccccc12	-	-	-	-	-	-
O=C(N/N=C/c1ccccn1)c1cc(-c2ccc3ccccc3c2)n[nH]1	-	-	-	-	51	-
O=C1CC(=O)C(n2cncn2)C(c2ccc(Cl)cc2)C1 (stereo not drawn)	-	-	-	-	-	-
O=C(NCc1ccccn1)c1cccc([N+](=O)[O-])c1	-	-	24684	-	-	-
CCCCN(C=O)c1c(CC)nc2ccc(C(=O)N3CCN(S(=O)(=O)CC)CC3)cn12	-	.	-	-	.	-
COc1cc(/C=C2\SC(=S)N(N(C)c3ccccc3)C2=O)ccc1O	-	-	-	-	-	-
COc1ccccc1NS(=O)(=O)c1cccc(C(=O)NCC(c2ccco2)N2CCCC2)c1 (stereo not drawn)	-	-	-	-	.	-
CC(=O)NC(c1ccc(F)c(F)c1)c1nc(-c2cnn(C)c2)cs1 (stereo not drawn)	-	.	-	-	.	-
CCOc1cc(/C=C2/C(=N)N3OC(C)=CC3=NC2=O)ccc1OCCOc1ccccc1	-	149	-	-	-	-
O=C(NCCC1=CCCCC1)c1cnc2n(c1=O)CCS2	-	-	24855	-	-	-
N#C/C(=C\c1ccc(-c2nc3ccccc3s2)o1)C(N)=O	?	-	-	-	-	-
O=C(OCc1nc2ccsc2c(=O)[nH]1)c1ccccc1	-	-	-	-	.	-
Cc1sc2ncnc(SCC(=O)NC3CC3)c2c1C	-	-	24257	-	-	-
SMILES	BoNT F protease	MazF activator	Autofluor counter	Anthrax LF prot	VHR inh abs	BoNT-A LC inh2
CN(Cc1ccc(Cl)cc1)C(=O)COC(=O)c1ccc(-c2ccc(O)cc2)cc1	-	-	-	-	.	-
CC(C)C(=O)N1CCC1(C)C(=O)Nc1ccc(-n2cccc2)cc1 (stereo not drawn)	-	.	-	-	.	-
CS(=O)(=O)NCCCNc1ccc(Cl)cc1[N+](=O)[O-]	-	-	22714	-	-	-
O=C1N=C2SCCN2/C1=C\c1ccc(Cl)cc1	-	-	-	-	56	-
CCC(=O)N(CC)c1nc(-c2ccc(OC)cc2)cs1	-	-	23376	-	-	-
COc1ccc(NC(=O)Nc2ccc(OC)cc2)cc1	-	-	-	-	-	-
O=[n+]1c2c(n([O-])c3cc(Br)ccc31)CCCC2	-	-	-	-	-	-
C=CCNC(=S)NNC(=O)c1ccco1	-	-	-	-	-	-
COc1ccc(/C=C(\NC(=O)c2cccs2)C(=O)NN)cc1OC	-	-	-	-	52.0	-
CC(C)(C)NCC(O)COc1c(F)cc(Br)cc1F (stereo not drawn)	-	-	22894	-	-	-
Cc1ccc2nc(-c3ccccn3)cc(C(=O)NCCc3ccc(F)cc3)c2c1	-	-	-	-	-	-
